# Active and inactive are the calls of the source. Rule for the calls: active = hit-call score of the fitted dose curve at least 0.9, where 1 is the maximum; inactive = score below 0.9.
# Test: ATG_CMV_CIS: Attagene CIS-FACTORIAL HepG2 Assay for human CMV (Internal Marker) (AID 2282928);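 note: endpoint acts as a background internal control marker rather than a target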
# Settings: HepG2 CMV promoter reporter, transcription factor profiling; actives raise or lower the signal
# Summary of the method: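 Bidirectional fits against DMSO are applied to reporter mRNA, read by RT-PCR with capillary electrophoresis, from HepG2 cells exposed 24 h. The endpoint serves as an internal CMV background marker within the cis-factorial reporter panel.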
SMILES,outcome,AC50
O=C1C(Cl)=C(Cl)C(=O)C(Cl)=C1Cl,inactive,–
N#CCCCCC#N,inactive,–
CC1CCC(=O)O1 (stereo not drawn),inactive,–
COc1cc(OC)c(OC)cc1C=O,inactive,–
CC(C)c1ccc(O)cc1,–,40.2 µM (active)
C[N+](C)(C)CC(=O)[O-],inactive,–
CC(C)(c1cc(Cl)c(O)c(Cl)c1)c1cc(Cl)c(O)c(Cl)c1,–,8 µM (active)
O=C(NCNC(=O)NC1C(=O)NC(=O)N1CO)NC1C(=O)NC(=O)N1CO (stereo not drawn),inactive,–
[N-]=[N+]=CC(=O)OC[C@H](N)C(=O)O,inactive,–
COCC(=O)N(c1c(C)cccc1C)N1CCOC1=O,inactive,–
CC(C)CCCCCCCOP(=O)(Oc1ccccc1)Oc1ccccc1,–,55.6 µM (active)
CCC1CCC(=O)O1 (stereo not drawn),inactive,–
C=COCCCl,inactive,–
C=CCN(CC=C)C(=O)C(Cl)Cl,inactive,–
CC[N+](=O)[O-],inactive,–
CC(Cc1ccc(C(C)(C)C)cc1)CN1C[C@@H](C)O[C@@H](C)C1 (stereo partly drawn),–,38.6 µM (active)
[Cl-].[Cl-].[Cl-].[Yb+3],inactive,–
CCOC(=O)N(C)N=O,inactive,–
O=CNC(N1CCN(C(NC=O)C(Cl)(Cl)Cl)CC1)C(Cl)(Cl)Cl (stereo not drawn),inactive,–
CCC[N+](=O)[O-],inactive,–
CC(C)(O)C#N,inactive,–
CC(C)C#N,inactive,–
S=c1[nH]c2ccccc2[nH]1,inactive,–
CCCCCc1cc(O)cc(O)c1,inactive,–
c1ccc(Nc2ccc3ccccc3c2)cc1,inactive,–
CSc1nc(N=[N+]=[N-])nc(NC(C)C)n1,–,52.8 µM (active)
CC=Cc1ccc2c(c1)OCO2,inactive,–
Cc1ccc(OP(=O)(Oc2ccc(C)cc2)Oc2ccc(C)cc2)cc1 (tested in a mixture with another compound),inactive,–

# — PubChem BioAssay (EPA / NIEHS)
